The list is not random: actives were taken first. Their share in the collection is about 0.71%.
Phagocyt inh: inhibitors of macrophage phagocytosis. J774A.1 macrophage IgG-bead phagocytosis, imaging. inhibition, % at 5 µM. 0.07% of 110,000 active. AID 1029;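 active = inhibition above the mean of the plate negative controls plus 5 SD, cut at about 13% in these data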;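 also: phagocytic index as fraction of beads internalized from green versus red external bead signal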
CD11b adhes enh: increases human CD11b/CD18 adhesion to fibrinogen; 0.07% of 93,000 active; P05107+P11215; K562 CD11b/CD18 adhesion to fibrinogen, ATPlite luminescence; activation, % at 10 µM;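 active = 10 µM primary screen giving 50% or more activity, confirmed by 40% or more on retest at that dose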
Target sequence (P05107 whole entry, looked up, other chains not shown): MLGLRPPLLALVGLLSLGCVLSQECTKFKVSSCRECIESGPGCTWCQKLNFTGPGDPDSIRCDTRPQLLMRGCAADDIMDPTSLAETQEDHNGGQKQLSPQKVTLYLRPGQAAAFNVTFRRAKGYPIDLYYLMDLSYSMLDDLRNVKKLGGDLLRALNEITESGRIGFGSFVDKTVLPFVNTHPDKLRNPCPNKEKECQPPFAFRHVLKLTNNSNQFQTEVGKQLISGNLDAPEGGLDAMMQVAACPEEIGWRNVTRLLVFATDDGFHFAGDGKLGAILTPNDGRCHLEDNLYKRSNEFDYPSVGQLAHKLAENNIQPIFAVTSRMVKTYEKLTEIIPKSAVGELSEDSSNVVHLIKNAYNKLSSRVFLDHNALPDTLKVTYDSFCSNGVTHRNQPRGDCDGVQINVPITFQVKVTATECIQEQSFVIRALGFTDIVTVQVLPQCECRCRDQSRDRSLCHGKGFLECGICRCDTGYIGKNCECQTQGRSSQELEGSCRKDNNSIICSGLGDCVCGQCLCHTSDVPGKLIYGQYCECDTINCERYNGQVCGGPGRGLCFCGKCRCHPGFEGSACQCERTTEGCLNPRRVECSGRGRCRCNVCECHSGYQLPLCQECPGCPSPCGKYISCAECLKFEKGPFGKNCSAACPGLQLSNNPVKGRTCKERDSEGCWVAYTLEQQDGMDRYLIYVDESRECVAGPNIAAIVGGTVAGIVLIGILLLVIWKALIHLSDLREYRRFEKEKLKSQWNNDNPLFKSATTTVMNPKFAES
sdo1 growth: sdo1-depleted yeast growth rescue; S. cerevisiae sdo1-depleted JHY4D growth rescue, OD600 30 h; stronger effect = higher value; pdr5 snq2 efflux-pump mutant strain; z-score at 10 µM; 0.21% of 140,000 active;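 active = z-score above 3 at both the 24 hr and the 30 hr optical density reads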
Mac1 fbg inh: blocks human CD11b/CD18 adhesion to fibrinogen; inhibition, % at 10 µM; P05107+P11215; K562 CD11b/CD18 adhesion to fibrinogen, ATPlite luminescence; Mn2+ added to activate the integrin; 0.54% of 93,000 active;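 active = primary inhibition of 50% or more at 10 µM, then 40% or more on retest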
sdo1 rescue conf: confirmation of growth rescue in SDO1-depleted yeast, bone marrow failure; shares compounds with sdo1 growth; S. cerevisiae JHY4D (SDO1-depleted) growth rescue, OD600, 30 h; stronger effect = higher value; efflux-deficient strain, SNQ2 and PDR5 mutated; OD recovery (concentration not given with the values); 44% of 440 active; AID 949;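 active = yeast growth recovered at 30 hours, either rising with dose fitted slope above 0.001 or with average optical density gain above 0.07, some results past the limit were not filed as active; inactive = growth falling with dose or no effect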
Numbers stand for hits; 0 = inactive; - = no result shown; ! = not confirmed by another sample.

SMILES	Phagocyt inh	CD11b adhes enh	sdo1 growth	Mac1 fbg inh	sdo1 rescue conf
O=C(CSc1nnc(CNc2cccc(Cl)c2)o1)OC1CCCCC1	-	-	12	-	0.09
O=C(N/N=C/C1CC=CCC1)c1ccc(Cl)cc1O (centres undefined)	0	0	0	0	-
Cc1ccc(NC(=O)c2cn(CCC#N)nc2-c2cccs2)c([N+](=O)[O-])c1	0	0	0	0	-
COc1ccc(C(O)c2nc3ccccc3s2)cc1 (centres undefined)	0	0	10.2	0	0
COC(=O)c1ccc(C2c3c(oc4ccc(F)cc4c3=O)C(=O)N2CCO)cc1 (centres undefined)	0	0	0	0	0
O=C(CSCc1ccc(Cl)cc1Cl)Nc1nccs1	0	-	0	-	-
COc1ccc(C(=O)N2CCN=C2SCc2cccnc2)cc1OC	0	0	0	0	0
Cc1ccc(NC(=O)Cc2nn(C)c(=O)c3ccccc23)cc1F	0	0	0	0	-
COc1ccc(C(=O)c2ccc(Cl)cc2)c2ccccc12	0	0	0	0	-
CCc1ccc(S(=O)(=O)NCCc2csc(-c3cccnc3)n2)s1	0	0	4.4	0	0
COc1ccccc1OCC(=O)O	0	0	0	0	-
COc1ccc(C(=O)N2CCCC(C(=O)N3CCCCCC3)C2)cc1 (centres undefined)	0	0	4.18	0	0
S=c1sc2c(N3CCOCC3)ncnc2n1-c1ccccc1	0	0	7.63	0	0
Cc1cccc(S(=O)(=O)C(C#N)c2nc3ccccc3nc2N2CC(C)OC(C)C2)c1 (centres undefined)	0	0	0	94.6	-
CC1=C/C(=N\OS(=O)(=O)c2ccccc2)C(C)=CC1=O	0	0	0	96.8	-
COc1ccc(N2CCN(C(=O)C3COc4ccccc4O3)CC2)cc1 (centres undefined)	-	0	0	0	-
O=C(c1cccc(F)c1)N1CCCC(C(=O)N2CCCC2)C1 (centres undefined)	0	0	0	0	0.0832
Cc1csc(NC(=O)CSc2nnc(-c3ccc(S(=O)(=O)N4CCCC4)cc3)o2)n1	0	0	0	0	-
Cc1cccc(/C=C2/S/C(=N/N=C3\CC4CCC3(C)C4(C)C)NC2=O)c1 (centres undefined)	0	0	0	0	-
CN(C)c1oc(-c2ccc(Cl)cc2)nc1S(=O)(=O)c1ccccc1	0	-	0	-	-
COc1ccc(CC(=O)O/N=C(\N)Cc2cccc3ccccc23)cc1OC	0	-	0	-	-
CCOc1cc(C(=O)N2CCCC2)cc(OCC)c1OCC	0	0	0	0	0
O=C(c1ccccc1)N(Cc1ccc(F)cc1)Cc1nc2ccccc2c(=O)[nH]1	-	-	0	-	-
O=C(CC1S/C(=N/N=C/c2c[nH]c3ccccc23)NC1=O)Nc1ccccc1 (centres undefined)	0	-	3.9	-	0.085
CCc1ccc(S(=O)(=O)NCCc2csc(-c3ccccc3)n2)s1	0	0	4.3	0	0
SMILES	Phagocyt inh	CD11b adhes enh	sdo1 growth	Mac1 fbg inh	sdo1 rescue conf
COc1ccc(CNC(=O)CN(C2CCCCC2)S(C)(=O)=O)cc1	0	-	0	-	-
COc1ccc(C2/C(=C(\O)c3ccc4c(c3)OCCO4)C(=O)C(=O)N2CCCN(C)C)cc1 (centres undefined)	0	0	0	0	-
COCCCn1c(SCC(=O)N2CC(=O)Nc3ccccc32)nnc1-c1ccoc1C	0	0	11	0	0.084
CC1=NN(C(=O)Cn2nc([N+](=O)[O-])cc2C)C(O)(C(F)(F)F)C1 (centres undefined)	0	-	0	-	-
CCN(CC)S(=O)(=O)c1ccc(-c2nnc(SCC(=O)Nc3nc(C)cs3)o2)cc1	0	0	0	0	0
COC(=O)C1=C(COc2ccc(C=O)cc2OC)NC(=O)NC1c1cc(C)ccc1C (centres undefined)	0	-	0	-	-
COc1cccc2c1OCC/C2=N\NC(=O)COc1ccc(C)cc1	0	-	0	-	0
CCC(CC)c1nnc(NC(=O)c2cc(C(=O)OC)cc([N+](=O)[O-])c2)s1	0	-	0	-	-
O=C(Nc1c(C(=O)Nc2cccc3ccccc23)cnn1-c1ccccc1)c1ccco1	-	-	0	-	-
COC(=O)c1nc2cc(C)ccn2c1F	0	0	0	0	-
COc1ccc(-c2cn3cccnc3n2)cc1F	0	-	0	-	-
O=C(Cc1coc(-c2ccc(F)cc2)n1)Nc1ccccc1	0	0	3.22	0	0
CSc1cc(C)n(-c2ccc(Cl)cc2)c(=S)c1C(C)=O	0	0	11	0	0
CCCCn1c(C)nc2c(=O)n(C)c(=O)[nH]c21	0	0	0	0	0.0739
O=C1CC(NCc2cccs2)C(=O)N1c1ccc(Cl)cc1 (centres undefined)	-	0	0	66.0	-
CCOc1cc(C#N)c(NC(=O)c2cccnc2Cl)cc1OCC	0	0	0	0	-
Cc1cc(NC(=O)c2cccs2)n(-c2ccccc2)n1	0	0	3.5	0	0.083
CC(C)(C)n1ncc2c(=O)n(Cc3ccc(Cl)cc3Cl)cnc21	-	0	0	50.1	-
CCC(C)NS(=O)(=O)c1ccc(OC)c(Cl)c1Cl (centres undefined)	0	0	0	0	-
Cc1cnnn1-c1ccc(C(=O)CCl)cc1	-	-	0	-	-
Cc1ccc(C(=O)N/C(=C\C=C\c2ccccc2)C(=O)NCc2ccco2)cc1	0	-	0	-	-
CC(C)n1nnnc1SCC(=O)c1ccc2c(c1)OCCO2	-	-	0	-	-
CCOC(=O)c1c(NC(=O)CSc2nncs2)sc(C)c1C	-	-	0	-	0
COc1ccc(C2C(C(=O)N3CCOCC3)=C(C)NC3=C2C(=O)CC(C)(C)C3)c(OC)c1 (centres undefined)	-	-	8.21	-	0
Cc1c(C#N)c2ncn(CCCN(C)C)c(=O)c2n1-c1ccccc1	0	0	3.58	0	0.102
SMILES	Phagocyt inh	CD11b adhes enh	sdo1 growth	Mac1 fbg inh	sdo1 rescue conf
C=CCN=C(C)C1=C(O)C(C)OC1=O (centres undefined)	0	0	14	0	0.097
CCc1ccc(S(=O)(=O)NCc2csc(-c3ccccc3)n2)s1	0	0	0	0	-
O=C(COc1ncnc2ccccc12)Nc1cccc(S(=O)(=O)N2CCOCC2)c1	0	0	3.64	0	0
CSCC[C@H](NC(=O)OC(C)(C)C)c1nnc(SCC(N)=O)o1	0	0	9.56	0	0.0458
COc1ccc(-c2noc(CCC(=O)Nc3cccc(C)c3)n2)cc1	0	0	0	0	-
CC(C)c1nnc(N2C(=O)c3oc4ccccc4c(=O)c3C2c2ccco2)s1 (centres undefined)	-	-	0	-	0.077
COC(=O)C1C(=O)OC(C)(C)C1C(C)C(=O)c1ccccc1 (centres undefined)	0	0	4.8	0	0
CN(c1ccccc1)S(=O)(=O)c1ccc(NC(=S)NC(=O)c2ccccc2)cc1	0	0	0	0	-
Cc1ccccc1OCCCCn1cnc2ccccc21	-	0	0	95	-
COc1cc(/C=N/NC(=O)CCC(=O)NCc2ccccc2)cc(OC)c1OC	0	-	4.5	-	0.095
Cc1ccc(C)n1CCN1CCN(C(=O)c2ccco2)CC1	0	0	3!	0	0
CCOC(=O)C(NC(=O)OC(C)C)(Nc1nccs1)C(F)(F)F (centres undefined)	0	0	13	0	0.088
COc1cccc(OC)c1C(=O)N1CCN=C1SCc1cccnc1	0	0	0	0	-
COc1cc(NS(C)(=O)=O)c(OC)cc1NC(=O)c1cccc(F)c1	0	0	0	0	-
